According to PubChem BioAssay AID1159580 (chemical genetic matrix, 2015):
Hit rate of the full screen: of about 5,500 compounds, about 2,000 (36%) were called active. Inconclusive results (about 18%) are left out. Cut-off read from the data, not from the text of the source: active = normalized growth mostly below about 0.91 (no sharp cut-off); inconclusive = no clear call, values can overlap the other calls; inactive = mostly above about 0.92. The list shows a part of the results.

Experiment: chemical genetic growth profiling, strain panel (AID 1159580);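 note: tested at 20 µM; growth read once vehicle control cultures reached saturation at 30 °C; 1 = growth at the plate median or of vehicle wells; lower values mean less growth of the strain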
Settings: growth OD
[1] = S. cerevisiae deletion strains, locus YAL013W, strain DEP1, active compounds read low
[2] = S. cerevisiae deletion strains, locus YBR229C, strain ROT2, active compounds read low
[3] = S. cerevisiae deletion strains, locus YDL101C, strain DUN1, active compounds read low
[4] = S. cerevisiae deletion strains, locus YEL061C, strain CIN8, active compounds read low
[5] = S. cerevisiae deletion strains, locus YHR030C, strain SLT2, active compounds read low
[6] = S. cerevisiae deletion strains, locus YJR043C, strain POL32, active compounds read low
[7] = S. cerevisiae deletion strains, locus YKL190W, strain CNB1, active compounds read low
[8] = S. cerevisiae deletion strains, locus YLR039C, strain RIC1, active compounds read low
[9] = S. cerevisiae deletion strains, locus YLR262C, strain YPT6, active compounds read low
[10] = S. cerevisiae deletion strains, locus YMR263W, strain SAP30, active compounds read low
[11] = S. cerevisiae deletion strains, locus YMR307W, strain GAS1, active compounds read low
[12] = S. cerevisiae deletion strains, locus YNL153C, strain GIM3, active compounds read low
[13] = S. cerevisiae deletion strains, locus YPL241C, strain CIN2, active compounds read low
[14] = S. cerevisiae strains, strain wild type, active compounds read low

Measured: normalized growth

COC(=O)Oc1ccccc1C(=O)O
inactive: [1] 1.02 | S. cerevisiae deletion strains, locus YBR021W, strain FUR4, active compounds read low 0.976 | [2] 1.01 | S. cerevisiae deletion strains, locus YCL029C, strain bik1, active compounds read low 1.01 | S. cerevisiae deletion strains, locus YDL035C, strain GPR1, active compounds read low 0.995 | S. cerevisiae deletion strains, locus YDL074C, strain BRE1, active compounds read low 1.04 | [3] 1.02 | S. cerevisiae deletion strains, locus YDL134C, strain PPH21, active compounds read low 0.991 | S. cerevisiae deletion strains, locus YDL185W, strain tfp1, active compounds read low 1.01 | S. cerevisiae deletion strains, locus YDL192W, strain arf1, active compounds read low 1.02 | S. cerevisiae deletion strains, locus YDR101C, strain arx1, active compounds read low 1.01 | S. cerevisiae deletion strains, locus YDR162C, strain NBP2, active compounds read low 0.99 | S. cerevisiae deletion strains, locus YDR318W, strain mcm21, active compounds read low 1.01 | S. cerevisiae deletion strains, locus YDR388W, active compounds read low 1.01 | S. cerevisiae deletion strains, locus YDR502C, strain sam2, active compounds read low 1.01 | [4] 1.01 | S. cerevisiae deletion strains, locus YER110C, active compounds read low 1.03 | S. cerevisiae deletion strains, locus YER155C, strain BEM2, active compounds read low 1.01 | S. cerevisiae deletion strains, locus YER167W, strain BCK2, active compounds read low 1.01 | S. cerevisiae deletion strains, locus YGL078C, strain dbp3, active compounds read low 1.01 | S. cerevisiae deletion strains, locus YGL086W, strain mad1, active compounds read low 1.01 | S. cerevisiae deletion strains, locus YGL248W, strain PDE1, active compounds read low 1.01 | S. cerevisiae deletion strains, locus YGR135W, strain pre9, active compounds read low 1.01 | S. cerevisiae deletion strains, locus YGR252W, strain gcn5, active compounds read low 1.01 | [5] 1.01 | S. cerevisiae deletion strains, locus YHR079C, strain IRE1 (second series), active compounds read low 1.01 | S. cerevisiae deletion strains, locus YHR094C, strain hxt1, active compounds read low 1.02 | S. cerevisiae deletion strains, locus YHR129C, strain ARP1, active compounds read low 1.01 | S. cerevisiae deletion strains, locus YHR200W, strain rpn10, active compounds read low 1.02 | S. cerevisiae deletion strains, locus YIL066C, strain RNR3, active compounds read low 0.987 | S. cerevisiae deletion strains, locus YIL073C, strain SPO22, active compounds read low 1.03 | S. cerevisiae deletion strains, locus YIL125W, strain kgd1, active compounds read low 1.02 | S. cerevisiae deletion strains, locus YIR030C, strain dcg1, active compounds read low 1.01 | S. cerevisiae deletion strains, locus YJL095W, strain BCK1, active compounds read low 1.05 | S. cerevisiae deletion strains, locus YJL134W, strain LCB3, active compounds read low 1.01 | S. cerevisiae deletion strains, locus YJL168C, strain set2, active compounds read low 1.03 | S. cerevisiae deletion strains, locus YJL187C, strain SWE1 (second series), active compounds read low 1.02 | [6] 0.983 | S. cerevisiae deletion strains, locus YKL009W, strain mrt4, active compounds read low 1.01 | S. cerevisiae deletion strains, locus YKL068W, active compounds read low 1 | S. cerevisiae deletion strains, locus YKL085W, strain MDH1 (second series), active compounds read low 1.01 | S. cerevisiae deletion strains, locus YKL085W, strain MDH1, active compounds read low 1.01 | [7] 1.02 | S. cerevisiae deletion strains, locus YKR001C, strain vps1, active compounds read low 1.01 | [8] 1.02 | S. cerevisiae deletion strains, locus YLR058C, strain SHM2, active compounds read low 1.01 | S. cerevisiae deletion strains, locus YLR102C, strain apc9, active compounds read low 1.02 | [9] 1.04 | S. cerevisiae deletion strains, locus YLR268W, strain sec22, active compounds read low 1.02 | S. cerevisiae deletion strains, locus YLR330W, strain CHS5, active compounds read low 1.01 | S. cerevisiae deletion strains, locus YLR342W, strain FKS1 (second series), active compounds read low 0.995 | S. cerevisiae deletion strains, locus YLR371W, strain rom2, active compounds read low 1.02 | S. cerevisiae deletion strains, locus YLR418C, strain cdc73, active compounds read low 1.06 | S. cerevisiae deletion strains, locus YML016C, strain PPZ1, active compounds read low 0.999 | S. cerevisiae deletion strains, locus YML032C, strain rad52, active compounds read low 1.01 | S. cerevisiae deletion strains, locus YML124C, strain tub3, active compounds read low 1.01 | S. cerevisiae deletion strains, locus YMR078C, strain ctf18, active compounds read low 1.02 | S. cerevisiae deletion strains, locus YMR223W, strain ubp8, active compounds read low 1.01 | [10] 1.03 | [11] 1.06 | S. cerevisiae deletion strains, locus YNL067W, strain RPL9B, active compounds read low 1.07 | S. cerevisiae deletion strains, locus YNL128W, strain TEP1, active compounds read low 1.02 | [12] 1.03 | S. cerevisiae deletion strains, locus YNL233W, strain BNI4, active compounds read low 1.01 | S. cerevisiae deletion strains, locus YNL250W, strain rad50, active compounds read low 1.04 | S. cerevisiae deletion strains, locus YNL271C, strain bni1, active compounds read low 1.02 | S. cerevisiae deletion strains, locus YNL298W, strain CLA4, active compounds read low 1.02 | S. cerevisiae deletion strains, locus YNL307C, strain MCK1, active compounds read low 1.02 | S. cerevisiae deletion strains, locus YNR052C, strain pop2, active compounds read low 1.02 | S. cerevisiae deletion strains, locus YOL012C, strain htz1 0.797 | S. cerevisiae deletion strains, locus YOL147C, strain pex11, active compounds read low 1.02 | S. cerevisiae deletion strains, locus YOR061W, strain CKA2, active compounds read low 1.01 | S. cerevisiae deletion strains, locus YOR069W, strain VPS5, active compounds read low 1.01 | S. cerevisiae deletion strains, locus YOR136W, strain idh2, active compounds read low 1.02 | S. cerevisiae deletion strains, locus YOR144C, strain elg1, active compounds read low 1.02 | S. cerevisiae deletion strains, locus YOR184W, strain ser1, active compounds read low 1.02 | S. cerevisiae deletion strains, locus YOR316C, strain cot1, active compounds read low 1.02 | [13] 1 | S. cerevisiae deletion strains, locus YPR119W, strain clb2, active compounds read low 1.02 | S. cerevisiae deletion strains, locus YPR141C, strain kar3, active compounds read low 1.03 | S. cerevisiae deletion strains, locus YPR163C, strain tif3, active compounds read low 1.01 | S. cerevisiae deletion strains, locus YPR167C, strain met16, active compounds read low 1.01 | S. cerevisiae deletion strains, strain wtn01, active compounds read low 1.01 | [14] 1.02

O=C(COC(=O)c1ccccc1Nc1ccccc1)c1ccc(Cl)cc1
inactive: [1] 0.978 | [2] 0.99 | S. cerevisiae deletion strains, locus YCL061C, strain MRC1, active compounds read low 0.993 | [3] 0.986 | S. cerevisiae deletion strains, locus YDR150W, strain NUM1, active compounds read low 0.9 | [4] 0.993 | S. cerevisiae deletion strains, locus YGR078C, strain PAC10, active compounds read low 0.982 | S. cerevisiae deletion strains, locus YGR229C, strain SMI1, active compounds read low 0.98 | [5] 1.01 | S. cerevisiae deletion strains, locus YHR087W, strain rtc3, active compounds read low 0.974 | S. cerevisiae deletion strains, locus YJL187C, strain SWE1, active compounds read low 0.997 | [6] 0.98 | S. cerevisiae deletion strains, locus YJR075W, strain HOC1, active compounds read low 1 | [7] 0.988 | [8] 0.944 | S. cerevisiae deletion strains, locus YLR058C, strain SHM2 (second series), active compounds read low 0.992 | S. cerevisiae deletion strains, locus YLR085C, strain ARP6, active compounds read low 1.02 | [9] 0.987 | S. cerevisiae deletion strains, locus YML094W, strain GIM5, active compounds read low 0.956 | S. cerevisiae deletion strains, locus YMR219W, strain ESC1, active compounds read low 0.988 | [10] 0.927 | [11] 0.987 | [12] 0.993 | S. cerevisiae deletion strains, locus YNL298W, strain CLA4 (second series), active compounds read low 1 | S. cerevisiae deletion strains, locus YNL322C, strain KRE1, active compounds read low 0.966 | S. cerevisiae deletion strains, locus YNR030W, strain Alg12, active compounds read low 0.99 | S. cerevisiae deletion strains, locus YOL006C, strain TOP1, active compounds read low 0.964 | S. cerevisiae deletion strains, locus YPL055C, strain LGE1, active compounds read low 0.921 | [13] 0.9 | S. cerevisiae deletion strains, locus YPR135W, strain CTF4, active compounds read low 1.01 | [14] 0.985
